Compound activity deposited in PubChem BioAssay by The Scripps Research Institute Molecular Screening Center.
An excerpt weighted towards active compounds, which were near 3.4% of everything screened.
TEAD-YAP block: TEAD-YAP interaction inhibition; HEK-TIYL cells, TEAD-Gal4/YAP UAS-luciferase luminescence; inhibition, % at 9.12 µM; hit rate 1.4% among 640,000; in the data active = inhibition above about 32%
FBW7 act: activators of human E3 ligase FBW7; AlphaScreen FBW7–phospho-cyclin E peptide binding, activator screen; normalized activity (activation), % at 26.1 µM; hit rate 0.13% among 650,000; AID 1259310; in the data active = normalized activity above about 1.9%;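 note: purified mutant Fbw7 with reduced substrate affinity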
Target sequence (Q969H0 whole entry, looked up): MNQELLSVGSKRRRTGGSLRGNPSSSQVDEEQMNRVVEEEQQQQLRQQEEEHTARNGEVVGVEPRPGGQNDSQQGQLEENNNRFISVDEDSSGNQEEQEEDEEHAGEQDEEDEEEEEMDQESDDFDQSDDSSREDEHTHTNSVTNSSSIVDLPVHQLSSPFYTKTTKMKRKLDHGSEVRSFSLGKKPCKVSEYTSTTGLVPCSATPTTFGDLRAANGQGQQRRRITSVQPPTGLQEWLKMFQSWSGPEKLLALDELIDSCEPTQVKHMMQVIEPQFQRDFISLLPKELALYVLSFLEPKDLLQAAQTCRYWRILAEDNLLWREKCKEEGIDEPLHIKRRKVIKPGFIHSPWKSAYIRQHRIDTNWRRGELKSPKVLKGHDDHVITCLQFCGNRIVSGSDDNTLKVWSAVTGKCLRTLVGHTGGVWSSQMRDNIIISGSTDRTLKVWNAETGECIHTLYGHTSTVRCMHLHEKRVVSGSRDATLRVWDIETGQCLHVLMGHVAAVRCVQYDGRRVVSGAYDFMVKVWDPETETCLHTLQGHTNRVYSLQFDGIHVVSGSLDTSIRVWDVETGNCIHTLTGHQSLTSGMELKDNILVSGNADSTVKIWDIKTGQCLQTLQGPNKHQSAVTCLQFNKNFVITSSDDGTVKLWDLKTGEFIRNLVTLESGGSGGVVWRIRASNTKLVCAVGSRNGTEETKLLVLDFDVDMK
GPR151 activ: activates the human receptor GPR151 | Q8TDV0 | PathHunter beta-arrestin GPR151 cells, luminescence | activation, % at 11.2 µM | hit rate 1% among 650,000 | AID 1508602; in the data active = activation above about 4.9%
MITF primary: blocks human microphthalmia-associated transcription factor; O75030; AlphaScreen MITF homodimerization, bead proximity signal; AID 1259374; hit rate 0.91% among 650,000; inhibition, % at 2.6 µM; in the data active = inhibition above about 50%
GPR151 confirm: human GPR151 activation, confirmation screen | shares compounds with GPR151 activ | GPR151 PathHunter beta-arrestin cells, luminescence, 90 min; % of EA-reagent control over plate median | activation, % at 11.2 µM | 6,700 tested, under 10 active | AID 1508609;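 active = mean percent activation across replicates above the confirmation screen cutoff of 4.91%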
GPR119 ag: activates human GPR119 in a GPR151 counter-screen; activation, % at 11.2 µM; GPR119 PathHunter beta-arrestin cells, luminescence, 90 min; 0 = compound-well median, 100 = enzyme-acceptor control; shares compounds with GPR151 activ; hit rate 0.3% among 6,700;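 active = mean percent activation in the counterscreen above 29.09%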;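 note: counterscreen on off-target GPR119 to flag nonselective hits from the GPR151 activator screen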
Large screens that a line does not name were inactive (follow-up assays come after a bar, where shown); ! = a repeat was not active.

Cc1ccc(C(=O)/C=C/Nc2cccc(C(F)(F)F)c2)o1	none
COc1ccc(CCNc2ccnc(Nc3ccc4ncccc4c3)n2)cc1	TEAD-YAP block 51, GPR151 activ 5.9, MITF primary 63 | GPR151 confirm inactive | GPR119 ag inactive
O=C(C[n+]1ccccc1)N/N=C/c1cccs1	GPR151 activ 6.1 | GPR151 confirm inactive | GPR119 ag inactive
COc1ccc(OC)c(NC(=O)CCN(C)Cc2ccccc2)c1	GPR151 activ 11 | GPR151 confirm inactive | GPR119 ag inactive
Oc1cccc(C=Nc2ccccc2O)c1	none
CC(=O)c1cc2c(cc1NS(=O)(=O)c1ccc(C(C)(C)C)cc1)OCO2	none
COc1cc2c(cc1C1NC(=S)NC(C)=C1C(=O)N(C)C)CCCC2 (stereo unspecified)	GPR151 activ 8.9 | GPR151 confirm inactive | GPR119 ag inactive
O=C(COc1cccc2cccnc12)N/N=C/c1ccc(-c2cccc(C(=O)O)c2)o1	none
CCOC(=O)c1cnc2c(OC)cccc2c1Nc1cccc(C(=O)O)c1	GPR151 activ 5.3 | GPR151 confirm inactive | GPR119 ag inactive
Cc1ccc(COc2c(Br)cc(/C=C(\C#N)c3nc4ccccc4[nH]3)cc2Br)cc1	none
C/C(=N\Nc1ccc(C(F)(F)F)cn1)c1ccc(O)cc1	none
CC(C)C(=O)Nc1nnc(SCc2ccc(Cl)cc2)s1	GPR151 activ 5.1 | GPR151 confirm inactive | GPR119 ag inactive
O=C(N/N=C/c1ccccn1)c1cccc2ccccc12	none
c1cc(-c2noc(C3CCNCC3)n2)ccn1	none
O=C(Cc1cccc2ccccc12)Nc1nnc(-c2ccc(Cl)s2)o1	GPR151 activ 5.1 | GPR151 confirm inactive | GPR119 ag inactive
COCCCNc1nc2nonc2nc1N(C)Cc1ccccn1	none
COc1ccc(CCNc2nc(Nc3ccc(-n4ccnc4)cc3)nc3c2ncn3C2CCCCC2)cc1	GPR151 activ 6.1 | GPR151 confirm inactive | GPR119 ag inactive
CCOC(=O)C1CCCN(c2c(NCCCc3ccccc3)c(=O)c2=O)C1 (stereo unspecified)	none
O=Cc1cn(CC(=O)NCCc2ccccc2)c2ccccc12	GPR151 activ 7.0 | GPR151 confirm inactive | GPR119 ag inactive
COCc1ccc(CN2CCCC(CNC(=O)c3ccc(-c4ccccc4)cc3)C2)o1 (stereo unspecified)	none
Cc1cc(NC(=O)C(N)=O)ccc1Br	GPR151 activ 5.0 | GPR151 confirm inactive | GPR119 ag inactive
COc1cc(N(C)C)c([N+](=O)[O-])cc1C(=O)NCCN1CCN(c2ccccc2)CC1	GPR151 activ 5.8 | GPR151 confirm inactive | GPR119 ag inactive
COc1ccc(C2Nc3ccccc3C(=O)N2c2ccc(Br)cc2)cc1 (stereo unspecified)	none
Cc1cccc(N2CCN(C(=O)c3cccnc3SCc3ccccc3Cl)CC2C)c1 (stereo unspecified)	GPR151 activ 6.8 | GPR151 confirm inactive | GPR119 ag inactive
COc1cc(SC)ccc1C(=O)NCCC#N	none
Oc1c(C=Nc2ccccc2)sc2ccccc12	none
COC(=O)C(NC(=O)c1ccc(Cl)cc1)(Nc1nc(C2CC2)cs1)C(F)(F)F (stereo unspecified)	GPR151 activ 5.2 | GPR151 confirm inactive | GPR119 ag inactive
CCOCCn1c(=NC(=O)CN2C(=O)CCC2=O)sc2cc(Br)ccc21	GPR151 activ 5.8 | GPR151 confirm inactive | GPR119 ag inactive
CC(=O)N1CCN(Cc2ccccc2Br)CC1	GPR151 activ 7.9 | GPR151 confirm inactive | GPR119 ag inactive
COc1ccc(N2CCN(C/C=C/c3ccccc3[N+](=O)[O-])CC2)cc1	none
CC(C)NC(=O)CCn1c(=O)oc2ccccc21	GPR151 activ 8.1 | GPR151 confirm inactive | GPR119 ag inactive
CCNS(=O)(=O)c1ccc(CCC(=O)NC2CC2)cc1	GPR151 activ 6.7 | GPR151 confirm inactive | GPR119 ag inactive
O=C(COc1ccccc1)NCCNC(=O)c1ccc(NC(=O)C2CC2)cc1	none
CCCOc1ccc(NC(=O)CC2C(=O)N(c3ccc(Cl)cc3)C(=S)N2Cc2ccncc2)cc1 (stereo unspecified)	GPR151 activ 6.3 | GPR151 confirm inactive | GPR119 ag inactive
O=C(NNC(=S)NCc1ccccc1)c1ccc(Br)o1	GPR151 activ 6.3 | GPR151 confirm inactive | GPR119 ag inactive
CC(C)n1cnc2c(NCCN3CCOCC3)nc(Nc3ccc(-n4ccnc4)cc3)nc21	GPR151 activ 6.2 | GPR151 confirm inactive | GPR119 ag inactive
CC(=O)N/C(N)=N/c1nc2cc(C)ccc2o1	GPR151 activ 5.4! | GPR151 confirm inactive | GPR119 ag inactive
Cc1ccc(N2CCN(S(=O)(=O)c3cc(C(=O)Nc4cc(Cl)cc(Cl)c4)ccc3F)CC2C)cc1 (stereo unspecified)	GPR151 activ 5.7 | GPR151 confirm inactive | GPR119 ag inactive
CCCCN1C(=O)c2cccc3c(N4CCCC4)ccc(c23)C1=O	none
O=C(Nc1ccc(O)c(C(=O)O)c1)c1ccc(Br)cc1	none
Cc1ccc(NC(=O)CSC2=NC(=O)C(Cc3ccccc3)C(=O)N2)cc1 (stereo unspecified)	GPR151 activ 11 | GPR151 confirm inactive | GPR119 ag inactive
CN1CCN(c2ccccc2NC(=O)Cc2ccc(Cl)cc2)CC1	GPR151 activ 6.1 | GPR151 confirm inactive | GPR119 ag inactive
COc1ccc(CNC(=O)c2c(C)nc3c(C)cccn23)cc1OC	GPR151 activ 5.1 | GPR151 confirm inactive | GPR119 ag inactive
Cc1ccc(C(=O)N(C)c2ccccc2)cc1	GPR151 activ 5.0 | GPR151 confirm inactive | GPR119 ag inactive
CC(NC(=O)c1cnccn1)c1nc(-c2ccc(Cl)cc2)n[nH]1 (stereo unspecified)	GPR151 activ 8.1 | GPR151 confirm inactive | GPR119 ag inactive
O=C(N/N=C/c1ccccc1O)c1ccc(Cl)cc1Cl	GPR151 activ 5.1 | GPR151 confirm inactive | GPR119 ag inactive
O=C(CCc1ccccc1)N1CCc2c(nc(N3CCCC3)[nH]c2=O)C1	none
COc1cc(Nc2nc(Nc3ccc4c(c3)OCO4)c3ncn(Cc4ccc(C(F)(F)F)cc4)c3n2)cc(OC)c1OC	GPR151 activ 5.5 | GPR151 confirm inactive | GPR119 ag inactive
CCc1ccc(-n2nc3cc(C)c(N)cc3n2)cc1	none
Brc1ccc(C2=Nn3c(nnc3-c3ccccc3)SC2)cc1	none
CCCN(CCO)Cc1ccc(Cl)c(Cl)c1	none
